Experimental data published in PubChem BioAssay AID1979 (Broad Institute, 2009).
About 1,700 (0.57%) of roughly 300,000 compounds were called active. Not shown: some 2% with an inconclusive outcome. The full list was thinned out, with actives kept by preference. A number with no mark means an inactive call.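 Rule for the calls: active = growth inhibition above about 58% in most replicates (limit read from the data, passing the limit was not always enough); inconclusive = exactly half the replicates above a set limit; inactive = most replicates below a set limit.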

Assay: Candida growth reduction under fluconazole – CaCi-2 strain, Alamar Blue fluorescence, primary screen (AID 1979);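 note: all wells also contain fluconazole at 8 µg/ml as a sub-toxic cotreatment; 0% = median of DMSO wells and 100% = median of geldanamycin control wells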
Details: C. albicans CaCi-2 (fluconazole-resistant clinical isolate) + fluconazole, 48 h, hits give high values, concentration not given here
With `COc1cccc(C(=O)NNC(=O)c2cccc(F)c2)c1` the growth inhibition was -10.7%. For `O=C(OCCOCn1cc(Br)c(=O)[nH]c1=O)c1ccccc1`, the growth inhibition was -9.14%. For `CC(C)Oc1ccc(S(=O)(=O)N2CCOCC2)cc1NC(=O)C1CSC2(C)CCC(=O)N12` (configuration not stated), the growth inhibition was -0.702%. `CCOc1cc(N2CCOCC2)c(OCC)cc1NC(=O)c1cc(C)nc2ccccc12` gave a growth inhibition of -4.82%. In the case of `Cc1nc2c(c(C)nn2-c2ccccc2)c(C)c1C`, the growth inhibition is reported as 1.68%. In the case of `O=S(=O)(NCCS(=O)(=O)N1CCN(c2ccccc2)CC1)c1ccc(F)cc1`, the growth inhibition is reported as 0.355%. Work on `Cc1nc2ccccc2c(=O)n1Cc1ccc([N+](=O)[O-])cc1` yielded a growth inhibition of -0.41%. `CN(CC(=O)Nc1cccc(F)c1)C(=O)C1CC(=O)N(CCc2ccccc2)C1` (configuration not stated) gave a growth inhibition of -9.09%. For `Cc1ccc(C)c(NC(=S)NNC(=O)c2csc(C)c2)c1`, the growth inhibition was 82.7% (active). With `C/[N+]([O-])=C\c1ccc([N+](=O)[O-])o1` the growth inhibition was 110% (active). `COc1cc2cc(C(=O)N/N=C/c3cccc(OC)c3OC)[nH]c2cc1OC` showed a growth inhibition of 0.698%. In the case of `COc1ccc2oc(C(=O)OCC(=O)N(CC(C)C)c3c(N)n(Cc4ccccc4)c(=O)[nH]c3=O)c(C)c2c1`, the growth inhibition is reported as 5.5%. `Brc1cnc2ccccc2c1N1CCCCC1` gave a growth inhibition of 0.784%. For `Cc1ccn2c(=O)c(NC(=O)c3cccc4ccccc34)c(C)nc2c1`, the growth inhibition was 1.1%. Compound `CCCCN(C(=O)CSCC(=O)Nc1ccc(OC)cc1)c1c(N)n(CCC)c(=O)[nH]c1=O` has a growth inhibition of -2.57%. `Oc1ccc2ccccc2c1N=Nc1nccs1` gave a growth inhibition of 0.433%. For `Cc1ccc(-c2nnn(CC(=O)N(Cc3ccco3)C(C(=O)NC(C)(C)C)c3ccncc3)n2)o1` (configuration not stated), the growth inhibition was 115% (active). For `CCNS(=O)(=O)c1ccc(NC(=O)Nc2cccc(C(F)(F)F)c2)cc1`, the growth inhibition was -8.1%. Compound `COc1ccccc1C(=O)NC(=O)COC(=O)c1ccco1` has a growth inhibition of 8.59%. `Cn1c(N2CCOCC2)c(C=O)c2ccccc21` gave a growth inhibition of -1.88%. In the case of `COc1cc(NS(=O)(=O)c2ccc3ccccc3c2)c2ncccc2c1`, the growth inhibition is reported as 89.3% (active). In the case of `CN(C(=O)CC(NC(=O)c1ccccc1)(c1ccccc1)c1ccccc1)c1ccccc1`, the growth inhibition is reported as 91.8% (active). In the case of `Cc1nnc(N/N=C/c2ccccn2)[nH]c1=O`, the growth inhibition is reported as 102% (active). With `COc1cccc(/C=N/Nc2cc(C)nc(-c3ccccc3O)n2)c1O` the growth inhibition was 112% (active). `C=CCn1c(CC(=O)Nc2cccc(OC)c2)nnc1SCC(=O)NC1CCCCC1` showed a growth inhibition of 4.51%. In the case of `O=C(Nc1cc(Cl)ccc1N1CCOCC1)c1ccc(N2CCCC2=O)cc1`, the growth inhibition is reported as 4%. With `Cc1c(CCOC(=O)CC23CC4CC(CC(C)(C4)C2)C3)sc[n+]1Cc1ccc([N+](=O)[O-])cc1` the growth inhibition was 93% (active). For `CS(=O)(=O)c1ccc(Cl)c(NC(=O)COC(=O)c2cccc(S(=O)(=O)N3CCCC3)c2)c1`, the growth inhibition was -1.03%. In the case of `Cc1nnsc1C(=O)N/N=C/c1ccccc1Cl`, the growth inhibition is reported as -6.46%. Compound `COC(=O)c1ccc(SCc2ccccc2)nc1` has a growth inhibition of 13.7%. Compound `COc1ccc(NC(=O)c2cc(-c3ccc(C)cc3)on2)cc1` has a growth inhibition of 2.77%. Work on `COc1cc(C2NC(=O)NC(c3ccccc3)=C2C(C)=O)c(Br)cc1OCC(N)=O` (configuration not stated) yielded a growth inhibition of 6.65%. `O=c1c(-c2cccc(Cl)c2)c[nH]n1-c1ccccc1` gave a growth inhibition of 0.955%. In the case of `Cc1onc(NC(=O)c2ccc([N+](=O)[O-])o2)c1Br`, the growth inhibition is reported as -0.786%. Compound `CC(=O)Nc1ccc(C(=O)Nc2cccc(S(=O)(=O)NC3=NCCC3)c2)cc1` has a growth inhibition of 3.58%. With `COc1cc(/C=N/NC(=O)c2cc(-c3ccccc3C)nc3ccccc23)cc(OC)c1O` the growth inhibition was 32.7%. In the case of `CCN(CC(=O)Nc1cc(Cl)ccc1C)C(=O)Cn1c(=O)cnc2ccccc21`, the growth inhibition is reported as -1.02%. Work on `Cc1cccc(-n2nc3c(c2NC(=O)c2cc4ccccc4o2)CS(=O)(=O)C3)c1` yielded a growth inhibition of 7.71%. In the case of `Cc1ccc(Nc2c3c(nc4ccccc24)CCC3)cc1`, the growth inhibition is reported as 70.5%. With `Cc1ccc(-n2nc3ccc(NC(=O)/C=C/c4ccco4)cc3n2)cc1C` the growth inhibition was 20%. With `Cc1ccc(C)c(N2CCN(C(=O)Cn3ncn4cccc4c3=O)CC2)c1` the growth inhibition was -9.35%. With `Cc1ccc(-c2cc(C(=O)NC3CCN(Cc4ccccc4)CC3)c3ccccc3n2)cc1` the growth inhibition was 2.43%. `O=C(Nc1nc(-c2ccco2)c(-c2ccco2)s1)c1ccco1` showed a growth inhibition of -0.652%. `Cc1ccc(OCCC(=O)OCC(=O)N2c3ccccc3NC(=O)C2(C)C)cc1` gave a growth inhibition of -5.48%. With `O=C(Nc1cccc(-c2nc3ccccc3[nH]2)c1)c1ccc(C(=O)Nc2cccc(-c3nc4ccccc4[nH]3)c2)cc1` the growth inhibition was -12.9%. Work on `Cc1ccc(N2CC(C(=O)Nc3cc(Cl)ccc3-n3cncn3)CC2=O)cc1` (configuration not stated) yielded a growth inhibition of -4.63%. `CSc1nsc(SCC(=O)Nc2cc(C(=O)O)ccc2C)n1` showed a growth inhibition of 17.7%. With `NC(=O)COc1ccc2c3c(c(=O)oc2c1)CCCCC3` the growth inhibition was 122% (active). Compound `CC(C)C(=O)Nc1cccc(NC(=S)NC(=O)C(c2ccccc2)c2ccccc2)c1` has a growth inhibition of 50.4%. For `Cc1c(Cl)c([N+](=O)[O-])nn1Cc1ccc(C(=O)N/N=C\c2cc(Cl)ccc2O)o1`, the growth inhibition was 112% (active). For `Cc1cccc(NC(=O)c2ccc([N+](=O)[O-])o2)c1`, the growth inhibition was 83.3% (active). For `CN(C)CCNC(=O)c1[nH]nc2c1CCc1ccccc1-2`, the growth inhibition was -8.27%. Compound `Nc1nonc1-n1nnc(C(=O)N/N=C/c2ccccc2O)c1CN1CCCC1` has a growth inhibition of -25.8%. For `CCc1ccccc1NC(=O)c1cc(-c2ccc3c(c2)OCO3)on1`, the growth inhibition was -0.103%. Work on `CC(=O)N1CCN(C(=O)c2cc(-c3ccc(Cl)s3)nc3ccccc23)CC1` yielded a growth inhibition of 11.4%. Work on `COc1ccc(S(=O)(=O)NCc2cccnc2)cc1NC(=O)c1ccc(C)cc1` yielded a growth inhibition of -3.27%. With `CCOc1ccc(NC(=O)c2ccc(NC(=O)CN3C(=O)C(=O)N(CC(C)C)C3=O)cc2)cc1` the growth inhibition was -2.68%.
